A number with no mark means an inactive call. Calls of active or inactive are those of the source. The rule behind the calls is not given here. Where only a bound is given, the exact number is not on record here.
Potency is the fitted concentration of half-maximal effect.

In this test the test system is HIV-1 nucleocapsid protein NCp7 (binding to TG oligonucleotide). As to the kind of experiment: HIV Nucleocapsid (AID 346).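 Note: potency is for inhibitors that block NC binding and lower polarization.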 As to conditions: HIV-1 NC / fluorescein-TGTGTGTG probe, fluorescence polarization. A digest of the protocol: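 Fluorescence polarization binding of 100 nM HIV-1 NC to 10 nM fluorescein-labelled TG4xF oligonucleotide. Buffer was Hepes pH 7.5 with 250mM NaCl, 1uM ZnCl2, TCEP and 2-mercaptoethanol. Compounds were incubated 1 hr at room temperature before the read.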
Regarding `CC(=O)NCCNc1cc(-c2ccccc2C(F)(F)F)ncn1`, the Potency is more than 20 µM.
Turning to `Cc1cccc(CNc2ccnc(-c3ccccc3CN(C)C)n2)c1`, the Potency was more than 20 µM.
The result for `Cn1cc(-c2nc3cnc(N4CCNCC4)nc3n(C)c2=O)c2ccccc21` reads more than 20 µM; that for `O=C(Nc1ccccc1)N1CCC2(CC1)CCN(S(=O)(=O)c1ccccc1)CC2`, more than 20 µM.
The result for `O=C(c1cnccn1)N1CCC2(CCCN(c3ccncc3)C2)CC1` reads more than 20 µM; that for `Cn1cc(-c2nc3cnc(N4CCNCC4)nc3n(CCC#N)c2=O)c2ccccc21`, more than 20 µM; that for `Cc1cnc(CNc2cc(-c3c(C)noc3C)ncn2)cn1`, more than 20 µM.
Take `O=C(c1ccco1)N1CCC[C@@]2(CCN(C(c3ccccc3)c3ccccc3)C2)C1`: the Potency is more than 20 µM.
In the case of `Cc1noc(C)c1C(=O)N1CCC2(CCCN(c3ncccn3)C2)CC1`, the Potency is more than 20 µM.
`COc1cccc(Cn2c(=O)cnc3cnc(Nc4ccccc4)nc32)c1`: the Potency is 4.95 µM (active).
For the compound `CS(=O)(=O)Nc1cccc(-c2cc(NCc3ccccc3)ncn2)c1`, the Potency was more than 20 µM.
The value for `COc1ccc(C(=O)N2CCC3(CCN(CC(C)C)CC3)CC2)cc1` was more than 20 µM.
Regarding `N#Cc1cccc(NC(=O)N2CCCC3(CCN(C(=O)c4cnccn4)CC3)C2)c1`, the Potency was more than 20 µM.
The result for `CN(C)c1ncc2nc(CCc3ccccc3)c(=O)n(Cc3ccc(F)cc3)c2n1` reads more than 20 µM; that for `CC(C)CN1CC[C@@]2(CCCN(C(=O)c3cnccn3)C2)C1`, more than 4 µM.

The record behind these values is PubChem BioAssay (NCATS).
